Source: PubChem BioAssay (several laboratories)
Most compounds without a hit are left out; they make up all but 0.52% or so of the library.
CatB block – inhibitors of human cathepsin B. P07858. purified cathepsin B, fluorogenic substrate, fluorescence. inhibition, %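 (tested at 10 µM)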. 0.1% of 63,000 active. AID 453; in the data active = inhibition above about 21%;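 note: 0% = enzyme with no compound and 100% = no enzyme blank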
CatS block – inhibitors of human cathepsin S; P25774; recombinant cathepsin S, AMC dipeptide fluorescence, pooled mixtures; inhibition, %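 (tested at 5 µM per compound within 10-compound mixtures)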; 0.06% of 62,000 active; in the data active = inhibition above about 32%, passing the limit was not always enough; inconclusive = no clear call, values can overlap the other calls;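 note: 0% = enzyme without compound and 100% = blank without enzyme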
Target sequence (P25774 115-331 limits assumed): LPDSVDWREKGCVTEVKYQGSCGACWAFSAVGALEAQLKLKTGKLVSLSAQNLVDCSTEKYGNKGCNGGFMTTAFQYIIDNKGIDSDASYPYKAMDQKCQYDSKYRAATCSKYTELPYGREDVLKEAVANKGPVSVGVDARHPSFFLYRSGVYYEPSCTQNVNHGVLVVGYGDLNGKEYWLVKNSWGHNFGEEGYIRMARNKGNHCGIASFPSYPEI
Htt clearance – compounds clearing mutant huntingtin protein; HeLa Exon1htt(103Q)mCFP, aggregate imaging; zero = plate's median compound well; 0.42% of 47,000 active; inhibition, % at 1.5 µM;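 active = inhibition of aggregate fluorescence above about 70%, also judged a hit by eye on the cell image, limit read from the data, passing the limit was not always enough; inconclusive = no rule stated for this call; inactive = not judged a hit on image review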;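 note: cells exposed to compound for three days before fixation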
CatB mix inh – inhibitors of human cathepsin B in compound mixtures. AID 488. inhibition, %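 (ten-compound pools at 5 µM per compound and 50 µM total)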. 0.06% of 62,000 active. Purified cathepsin B, AMC dipeptide fluorescence; in the data active = inhibition above about 22%, passing the limit was not always enough; inconclusive = no clear call, values can overlap the other calls;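 note: 0% = enzyme without compound and 100% = no enzyme blank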
CatL inh – blocks human cathepsin L protease activity. inhibition, %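 (tested at 10 µM)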. purified cathepsin L, fluorogenic substrate, fluorescence. 0.17% of 58,000 active. P07711; in the data active = inhibition above about 45%;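 note: 0% = enzyme with no compound and 100% = no enzyme blank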
Target sequence (P07711 114-288 limits assumed): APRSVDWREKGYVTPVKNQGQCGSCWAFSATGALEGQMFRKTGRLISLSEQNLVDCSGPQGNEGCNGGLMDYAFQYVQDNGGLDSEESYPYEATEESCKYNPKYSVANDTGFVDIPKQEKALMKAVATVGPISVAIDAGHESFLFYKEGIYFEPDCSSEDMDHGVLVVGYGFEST
Target sequence (P07711 292-333 limits assumed): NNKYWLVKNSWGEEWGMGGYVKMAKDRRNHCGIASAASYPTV
The depositor's hits bear a star; ? = inconclusive; . = no result shown.

SMILES	CatB block	CatS block	Htt clearance	CatB mix inh	CatL inh
Cc1ccc(/C=N/c2sc3c(c2C#N)CCC3)s1	5.0	-6.7	17.6	0.0	104.8*
Cn1c(=O)n(-c2cccc(Cl)c2)c(=O)c2c3c(sc21)COC(C)(C)C3	.	.	11.0	.	.
O=C(NC1CCCCC1)C(c1ccco1)N(Cc1cccs1)C(=O)Cn1nnc2ccccc21 (stereo unspecified)	0.4	-6.4	35.1	2.0	-3.2
CCc1nnc(NC(=O)CSc2nnc(-c3ccoc3C)n2CC(C)C)s1	2.3	-1.1	.	-1.3	-0.1
O=C(Nc1ccccc1)N1CCCc2ccccc21	.	.	82.7*	.	.
Cc1ccc(C)n1-c1ccc(N2CCOCC2)cc1	3.2	8.8	96.9*	8.3	6.4
O=C(CCCC(=O)N1CCCc2ccccc21)N1CCCc2ccccc21	0.3	-2.5	-43.2	2.8	-7.1
CN(C1CCCCC1)S(=O)(=O)c1ccc(C(=O)O)cc1	12.8	5.5	-60.5	-4.7	1.5
O=C(Cc1ccccc1)Nc1ccc2oc(-c3cccnc3)nc2c1	-1.5	-4.8	21.2	-0.4	-29.7
COc1ccc(C2CC(c3ccc(Cl)cc3)Nc3nc(NC(=O)c4ccco4)nn32)cc1 (stereo unspecified)	2.4	0.0	74.7*	4.9	4.4
Cc1ccc(-n2c(SCC(=O)Nc3ccc4c(c3)OCCO4)nnc2-c2ccco2)cc1	0.6	5.8	72.5*	0.6	31.3
CN1CCN(C(=O)C(C(=O)c2ccc(F)cc2)n2ccccc2=O)CC1 (stereo unspecified)	.	.	-20.5	.	.
O=C1C2C3c4ccccc4C(c4ccccc43)C2C(=O)N1Cc1cccnc1 (stereo unspecified)	.	.	39.1	.	.
CC(c1ccccc1)N1C(=O)c2ccccc2C1O (stereo unspecified)	.	.	24.2	.	.
CCCCc1c(C)nn(-c2nnc3c4ccccc4n(C)c3n2)c1C	-0.4	.	.	.	94.3*
CC(C)CCn1cnc2c1c(=O)n(C)c(=O)n2C	.	.	73.0*	.	.
O=C(NCc1ccco1)C(c1cccs1)N(Cc1ccccc1)C(=O)Cn1nnc2ccccc21 (stereo unspecified)	4.0	13.8	.	5.6	7.0
CN(C1CCCCC1)S(=O)(=O)c1ccc(Cl)c(C(=O)O)c1	7.3	17.2	.	1.0	48.3*
Cc1ccc(/C=N/c2sc3c(c2C#N)CCCCC3)o1	0.2	3.2	.	1.3	-1.2
CCOc1cc(C2NC(=O)NC(C)=C2C(=O)OCc2ccccc2)ccc1O (stereo unspecified)	-1.0	-2.1	.	7.4	-1.5
CC(C)(C)C(=O)NC1CCN(C(=O)N2CCCC2)CC1	-1.9	-0.8	99.2*	6.3	-3.1
COc1ccc2nc(/N=C\N(C)C)sc2c1	40.7*	6.5	14.2	0.7	13.8
Cc1n[nH]c(=O)nc1NCC1CCCO1 (stereo unspecified)	-2.6	9.4	75.6*	8.2	-5.5
COCCCn1c(SCC(=O)Nc2nnc(C)s2)nnc1-c1ccoc1C	-5.1	-6.5	77.6*	3.9	-14.6
Cc1nnc(SCc2nnc(-c3ccccc3Br)o2)n1-c1ccccc1	0.5	5.4	.	7.8	81.6*
SMILES	CatB block	CatS block	Htt clearance	CatB mix inh	CatL inh
CN(C)/C=N/c1nc2ccc3c(c2s1)CCCC3	2.6	-2.2	.	-2.6	3.9
COCCn1c(CN2CCN(c3ccccc3F)CC2)nc2c1c(=O)n(C)c(=O)n2C	-0.4	32.5	.	-0.3	13.0
COC(=O)C1CN(S(=O)(=O)c2ccccc2)CCN1S(=O)(=O)c1ccccc1 (stereo unspecified)	.	.	-29.4	.	.
Cc1ccc(CN(C(=O)Cn2nnc3ccccc32)C(C(=O)NCc2ccco2)c2cccs2)cc1 (stereo unspecified)	3.6	11.9	-98.2	23.3*	5.9
COc1cccc(-n2nnnc2SCC(=O)Nc2nc3c(s2)CCCC3)c1	.	.	-8.6	.	.
Cc1ccc(NC(=O)CS(=O)Cc2nc(-c3ccc(C)cc3)oc2C)cc1 (stereo unspecified)	.	.	5.8	.	.
CC(C)NC(=O)C1CCN(C(=O)c2cc3sccc3n2Cc2ccc(F)cc2)CC1	-0.1	-2.8	.	2.7	-3.9
CCCn1c(SCC(=O)Nc2ccc3c(c2)OCCO3)nnc1-c1ccco1	5.2	-0.3	.	3.5	-4.9
COC(=O)CCC(=O)c1oc2ccccc2c1N	0.4	3.5	.	-2.9	.
CCCN(CCC)CCNC(=O)C(NS(=O)(=O)c1ccc2c(c1)CCC(=O)N2)c1ccccc1 (stereo unspecified)	1.3	81.7*	-16.6	7.1	25.2
CC(=O)N1CN(CCCn2ccnc2)Cc2c1sc1c2CCCC1	0.5	-6.7	.	1.4	15.0
Cc1nnc(SCC(=O)NC(C)(C)C)n1CCc1ccccc1	-4.4	-11.0	.	6.8	-3.1
